Sfp PPTase inh = Sfp phosphopantetheinyl transferase inhibition; Q9F4F7; Biochemical Sfp PPTase activity, qHTS; Potency, µM, without a hit: largest response in the series, negative = inhibition, hits mostly inhibitors; actives 3.5% (n = 310,000); AID 1490;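 also: the enzyme is Sfp with the accession as filed and its product quenches rhodamine fluorescence; potency is read from the fitted curve at half-maximal effect; 0% = enzyme reaction without inhibitor and -100% = no enzyme wells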
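With Hepes-Na pH 7.6 buffer containing 10 mM MgCl2, Sfp (15 nM) modified BHQ-2-YbbR (12.5 uM) using rhodamine-CoA (5 uM). Two reads 30 minutes apart at 525/598 nm yielded each well's rate.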
Tau fibril ThT = inhibitors of human tau fibril formation, thioflavin T binding; recombinant tau K18 P301L, heparin-induced fibrillization, ThT fluorescence; actives 2.1% (n = 270,000); Potency, µM (highest dose often 57.4 µM), for inactives: top-dose activity, negative = inhibition, actives largely listed as inhibitors; AID 1460; also: potency is read from the fitted curve at half-maximal effect; nearly all actives have a fitted effect of over 55% in size
Target sequence (P10636 561-689 P618L limits assumed): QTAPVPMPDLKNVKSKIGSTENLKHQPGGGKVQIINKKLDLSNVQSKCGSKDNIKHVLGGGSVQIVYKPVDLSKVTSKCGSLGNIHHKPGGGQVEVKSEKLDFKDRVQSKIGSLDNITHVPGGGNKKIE
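Using a mix of unlabeled (15 uM) and Alexa 594-labeled (0.24 uM) tau K18 P301L, heparin-triggered fibrillization over 6 hr at 37 C was scored by ThT fluorescence.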
G9a block = inhibitors of human histone lysine methyltransferase G9a. Q96KQ7. G9a H3K9 monomethylation, AlphaScreen, 2 h. Potency, µM (series often up to 102 µM), for the others: at the top dose activity, negative = inhibition, hits mostly inhibitors. actives 8.8% (n = 350,000). AID 504332; also: potency is read from the fitted curve at half-maximal effect; nearly all actives have a fitted effect of over 75% in size
Target sequence (Q96KQ7 913-1193 limits assumed): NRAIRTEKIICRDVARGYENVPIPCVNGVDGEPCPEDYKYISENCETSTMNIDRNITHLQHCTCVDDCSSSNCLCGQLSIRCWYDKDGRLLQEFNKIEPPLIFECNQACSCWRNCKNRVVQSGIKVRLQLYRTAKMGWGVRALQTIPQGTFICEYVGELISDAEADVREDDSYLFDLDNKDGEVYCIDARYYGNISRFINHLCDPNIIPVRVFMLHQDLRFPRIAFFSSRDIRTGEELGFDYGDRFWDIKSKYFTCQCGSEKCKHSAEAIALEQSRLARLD
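Methyltransferase reactions run at room temperature for 2 h (20 nM enzyme, 500 nM biotin-H3K9 peptide, 20 uM SAM) after a 15 min compound preincubation; product detected by AlphaScreen beads and anti-H3K9me1 antibody.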
FBPA coupling cs = coupling enzyme interference in Giardia aldolase counter-screen | coupling enzyme system counterscreen, AmpLite Red fluorescence | activity change, negative = inhibition, % at 58.2 µM, hits read low | AID 2472 | actives 0.67% (n = 290,000); in the data active = activity change below about -30%
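First, compound is pin-transferred into glyceraldehyde-3-phosphate coupling-enzyme reagent at 57.5 uM final and held 10 min at RT. Next, substrate, coupling system and AmpLite Red are added. After 20 min RT, fluorescence (525/598 nm) is read.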
Tau FP inhib = inhibitors of human tau fibril formation; Potency, µM (titrated, usually from 57.7 µM), inactives show at the highest dose activity, negative = inhibition, usual class: inhibitors; K18 P301L tau heparin fibrillization, Alexa594 FP, 6 h; P10636; actives 0.39% (n = 280,000); also: potency is read from the fitted curve at half-maximal effect; nearly all actives have a fitted effect of over 55% in size
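K18 P301L tau (15 uM unlabeled/0.24 uM Alexa 594-labeled, final) + compound + heparin 20 uM final; 100 mM NaOAc pH 7; 6 hr 37 C; ThT 30 uM final added, 1 hr RT; FP ex 555/em 632 nm.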
Tau fluor cs = counter-screen for tau fibril formation inhibitors | tau K18 P301L (four-repeat tau fragment) Alexa594 fluorescence, heparin fibrillization | Potency, µM (highest dose often 57.7 µM), inactives show at the top dose activity change, negative = decrease | actives 0.93% (n = 280,000); also: potency is read from the fitted curve at half-maximal effect; nearly all actives have a fitted effect of over 55% in size
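Human K18 P301L tau (15 uM unlabeled plus 0.24 uM Alexa 594-labeled, final) in 100 mM sodium acetate pH 7 was mixed with compound and 20 uM heparin and incubated 6 hr at 37 C.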
The depositor's hits bear a star; [ ] = dose if it differs, or a comment. Rows were chosen to be rich in hits. Some 11% of all compounds tested hit in one or more screens of this group. Unless noted, calls follow the shape of the dose curve; as a rule, active = well fitted curve in the direction sought with a large enough effect; inconclusive = small, poorly fitted or top-dose-only effect, or another doubt; inactive = no such curve, though single readings can be large; an effect the other way counts as inactive or inconclusive. Unless noted, % is scaled to controls: 0 for no effect and ±100 for the full control effect.

`O=C(N=C1SCC(=O)N1c1ccccc1)c1ccco1` gave Sfp PPTase inh 9%, Tau fibril ThT -11%, G9a block -2%[59 µM], FBPA coupling cs -4, Tau FP inhib 0% and Tau fluor cs -5%.
`COc1ccc(N2CCC(CNC(=S)Nc3cccc(OC)c3)C2)cc1` (stereo not given) gave Sfp PPTase inh -9%, Tau fibril ThT inconclusive, G9a block inconclusive, FBPA coupling cs -4, Tau FP inhib 13% and Tau fluor cs 11µM*[quencher].
For CN(C)c1ccc(NC2=C(Cl)C(=O)c3ccccc3C2=O)cc1 the results were Sfp PPTase inh inconclusive, Tau fibril ThT 7.9µM*, G9a block 2.2µM*, FBPA coupling cs -43*, Tau FP inhib 14µM* and Tau fluor cs 3.5µM*[quencher].
O=C(NCc1ccccc1F)C1CCCN(S(=O)(=O)c2ccc(-n3cnnn3)cc2)C1 (stereo not given) was read as Sfp PPTase inh 7%, G9a block -1% and FBPA coupling cs 0.
`C[n+]1cccc2c(Br)ccc([O-])c21` gave Sfp PPTase inh 56µM*, Tau fibril ThT 14µM*, FBPA coupling cs -69*, Tau FP inhib inconclusive and Tau fluor cs inconclusive.
`CCOC(=O)C(NC(C)=O)(N1CCc2ccccc2C1)C(F)(F)F` (stereo not given) gave Sfp PPTase inh 9%, Tau fibril ThT 25µM*, G9a block inconclusive, FBPA coupling cs 2, Tau FP inhib inconclusive and Tau fluor cs -15%.
`O=C(N/N=C/c1c[nH]c2ccccc12)c1ccccc1` gave Sfp PPTase inh 5%, G9a block 24% and FBPA coupling cs 0.
For CN(C)C=Nc1c(Br)cc(Br)c2nonc12 the results were Sfp PPTase inh -14%, Tau fibril ThT inconclusive, G9a block 58%[59 µM], FBPA coupling cs -43*, Tau FP inhib inconclusive and Tau fluor cs -14%.
For COC(=O)c1cccc(NC(=S)NCc2ccc(Cl)cc2)c1 the results were Sfp PPTase inh 19%, Tau fibril ThT -7%, G9a block 15%[59 µM], FBPA coupling cs 0, Tau FP inhib inconclusive and Tau fluor cs inconclusive.
For O=C(CCC1N=C2c3ccccc3N=C(SCc3ccc(Cl)cc3)N2C1=O)NC1CCCCC1 (stereo not given) the results were Tau fibril ThT -12%, G9a block 4%[59 µM], Tau FP inhib -9% and Tau fluor cs -3%.
For Cc1cn2c(=O)cc(COC(=O)c3cccc(NC(=O)c4ccc(C(C)(C)C)cc4)c3)nc2s1 the results were Tau fibril ThT 1%, G9a block 8%[59 µM], Tau FP inhib 8% and Tau fluor cs -17%.
O=c1c2cc3c(cc2nc2sc(Nc4cccc([N+](=O)[O-])c4)nn12)OCO3 was read as Tau fibril ThT inconclusive, G9a block 1.4µM*, Tau FP inhib 4% and Tau fluor cs -14%.
For COc1ccc(Nc2c3c(nc4ccc(NC(=O)c5ccc(F)cc5)cc24)CCCC3)cc1OC the results were Tau fibril ThT 16µM*, G9a block inconclusive, Tau FP inhib 8% and Tau fluor cs inconclusive.
For Cc1nc(-c2ccc(F)cc2)c(CC(=O)N(C)CC(=O)Nc2ccc(Br)cc2C)s1 the results were G9a block 32µM*.
O=C(O)COc1c(-c2ccco2)oc2ccccc2c1=O was read as Sfp PPTase inh 11%, Tau fibril ThT -3%, G9a block 45µM*, FBPA coupling cs 1, Tau FP inhib 5% and Tau fluor cs 0%.
`CCN(CC)c1ccc(/C=c2/sc3nnc(-c4ccccc4C)n3c2=O)cc1` gave Sfp PPTase inh -6%, Tau fibril ThT inconclusive, G9a block -44%, FBPA coupling cs 3, Tau FP inhib 5% and Tau fluor cs -10%.
Screening COc1ccccc1C(=O)Nc1nnc2n1CCS2 returned Tau fibril ThT 2%, G9a block 11µM*, Tau FP inhib 2% and Tau fluor cs 0%.
Screening CCOC(=O)c1ccc(Nc2nc3ccccc3n3c(C)nnc23)cc1 returned Tau fibril ThT -3%, G9a block 16%[59 µM], Tau FP inhib -12% and Tau fluor cs -27%.
Screening CCN1CCN(c2ccc(S(=O)(=O)N3CCOCC3)cc2NC(=O)/C=C/c2ccc([N+](=O)[O-])cc2)CC1 returned G9a block -14%[2.33 µM].
For O=C(c1cccc([N+](=O)[O-])c1)N1CCOCC1 the results were Sfp PPTase inh 8%, Tau fibril ThT 5%, G9a block 22%[59 µM], FBPA coupling cs 1, Tau FP inhib 4% and Tau fluor cs 4%.
For CCCCOC(=O)n1c(=S)oc2cc(Cl)ccc21 the results were Sfp PPTase inh 56µM*, Tau fibril ThT -5%, G9a block -1%[0.501 µM], FBPA coupling cs 3, Tau FP inhib -8% and Tau fluor cs -2%.
Cc1ccc(/C=C/c2ccc(N(C)C)cc2)[n+](C)c1 was read as Sfp PPTase inh inconclusive, G9a block -48%[2.33 µM] and FBPA coupling cs 0.
Screening CCn1nc(C)cc1-c1n[nH]c(=S)n1N returned Sfp PPTase inh 45µM*, Tau fibril ThT -7%, G9a block 2.8µM*, FBPA coupling cs -2, Tau FP inhib 4% and Tau fluor cs -6%.
`O=C(c1cccnc1)N1CCN(Cc2ccc3c(c2)OCO3)CC1` gave Sfp PPTase inh inconclusive, Tau fibril ThT 0%, G9a block inconclusive, FBPA coupling cs -1, Tau FP inhib -10% and Tau fluor cs -1%.
Screening CCCCNC(=O)c1ccccc1SCC(=O)NC1CCCCCCC1 returned G9a block -13%[12.7 µM].
For COC1(OC)N=C(N)C2(C#N)C(c3ccc4c(c3)OCO4)C12C#N (stereo not given) the results were Sfp PPTase inh 9%, Tau fibril ThT -12%, G9a block 50µM*, FBPA coupling cs 1, Tau FP inhib 6% and Tau fluor cs -9%.
Screening O=Cc1cc(Cl)ccc1OCCN1CCC(Cc2ccccc2)CC1 returned Sfp PPTase inh -24%, G9a block 25µM* and FBPA coupling cs 0.
`CC(=O)Nc1c(O)nc(SCC(=O)Nc2nnc(SCc3ccccc3)s2)[nH]c1=O` gave Sfp PPTase inh 35µM*, Tau fibril ThT inconclusive, G9a block 20µM*, FBPA coupling cs 21, Tau FP inhib inconclusive and Tau fluor cs inconclusive.
Cc1cc(C)cc(NC(=O)c2cc(CN3CCCC3)on2)c1 was read as Tau fibril ThT -1%, G9a block -6%[59 µM], Tau FP inhib 6% and Tau fluor cs 7%.
`COc1cc(C(=O)N2CCN(S(=O)(=O)c3cccs3)CC2)cc(OC)c1C` gave Sfp PPTase inh -54%, Tau fibril ThT 0%, G9a block 4.5µM*, FBPA coupling cs 2, Tau FP inhib 2% and Tau fluor cs -3%.
Screening c1ccc(OCc2nn3c(-c4cccnc4)nnc3s2)cc1 returned Sfp PPTase inh -12%, Tau fibril ThT 15%, G9a block 17%[12.7 µM], FBPA coupling cs 3, Tau FP inhib 0% and Tau fluor cs 5%.

Assay outcomes (PubChem BioAssay)
